Sampled rows, rich in hits. Any-hit rate of the full collection: about 4.6%.
tim10-1 inh: growth inhibitors of tim10-1 mutant yeast, primary screen, luminescence, uHTS; 2.2% of 330,000 active; inhibition, % at 20 µM; S. cerevisiae tim10-1 ts strain growth, BacTiter-Glo, 24 h; AID 463190, 2010;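 active means inhibition of at least 40%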;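 further: mutant grown at 25 °C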
SKKanGAS inh: S. pyogenes SKKanGAS growth inhibitors in kanamycin, primary screen, streptokinase expression inhibitor project, SKKanGAS strain, BacTiter-Glo luminescence; 6 h; inhibition, % at 7.5 µM; 1.3% of 300,000 active; AID 1662, 2009;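 active means mean replicate score, as percent of positive control median, at least 50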;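 further: strain carries kanamycin resistance gene driven by streptokinase promoter and grows in 40 µg/ml kanamycin; loss of luminescence reflects streptokinase promoter inhibition or plain growth inhibition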
tim23-1 inh: growth inhibitors of tim23-1 mutant yeast, primary screen, luminescence, uHTS; inhibition, % at 20 µM; 1.3% of 330,000 active; S. cerevisiae tim23-1 growth, BacTiter-Glo luminescence, 24 h;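 active means growth inhibition of the mutant yeast at or above 50%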;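 further: temperature-sensitive mutant grown at 25 °C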
PfHsp90 set2: growth inhibition of PfHsp90-expressing yeast, primary screen, antimalarial PfHsp90 inhibitor project, S. cerevisiae, BacTiter-Glo luminescence, single point, set 2; BacTiter-Glo ATP, 48 h; yeast lacking PDR1 and PDR3 efflux regulators; inhibition, % at 9.4 µM; 0.32% of 310,000 active;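 active means every replicate shows inhibition above about 80%, whatever the replicate mean, limit read from the data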
NALP3 yeast inh: NALP3 inflammasome inhibitors in reconstituted yeast, primary screen, luminescence, uHTS | Yeast reconstituted NLRP3/ASC/caspase-1, beta-gal luminescence, 24 h | 0.39% of 330,000 active | inhibition, % at 10 µM;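 active means inhibition of 50% or more; inactive means inhibition below 50%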
TIM10 inh: growth inhibitors of isogenic TIM10 control yeast, primary screen, counter-screen for tim10-1 yeast inhibitor project, luminescence, uHTS | S. cerevisiae TIM10 strain growth, BacTiter-Glo luminescence, 24 h | inhibition, % at 10 µM | 1.4% of 330,000 active | AID 463195, 2010;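 active means inhibition of 40% or more at the single tested concentration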;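 further: wild-type TIM10 isogenic control strain grown at permissive 25 °C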
tim10-1 confirm: growth inhibitors of tim10-1 mutant yeast, confirmation, single concentration, luminescence, S. cerevisiae; inhibition, % at 20 µM; 56% of 7,400 active; S. cerevisiae tim10-1 ts strain growth, BacTiter-Glo, 24 h; shares compounds with tim10-1 inh;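 active means inhibition of yeast growth at or above a set limit in either of two repeat tests at 20 µM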;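 further: tim10-1 mutant grown at permissive 25 °C to find synthetic lethal compounds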
Of the large screens only hits and unclear results are named; the others gave an inactive call (follow-up assays come after a bar, where shown).

O=C(Nc1cccc(C(F)(F)F)c1)N(Cc1ccc(Cl)cc1)CC(O)C(F)(F)F (stereo not drawn)	tim10-1 inh 47 | tim10-1 confirm inactive
CC1(C)C(=O)NCCN1C(=O)CC1C(=O)NCCN1Cc1cccc(C(F)(F)F)c1 (stereo not drawn)	none
CCOC(=O)c1ccc(NC(=O)c2nc[nH]c2C(=O)N[C@@H](C)C(=O)OC(C)(C)C)cc1	none
Cc1noc(C)c1COc1ccccc1C(=O)N(C)Cc1ccc(C(C)(C)C)cc1	tim10-1 inh 42.3 (no result: SKKanGAS inh, PfHsp90 set2) | tim10-1 confirm inactive
COc1ccc(OC)c(NC(=O)CSc2nnc(CNC(=O)c3cc(OC)c(OC)c(OC)c3)o2)c1	none
O=C1CCSc2ccc(Cl)cc2N1Cc1ccc(Cl)cc1	tim10-1 inh 45.5, SKKanGAS inh 52.6 | tim10-1 confirm inactive
COCCNC(=S)N/N=C(\C)c1cc2ccccc2o1	tim10-1 inh 41.5 | tim10-1 confirm inactive
Cc1nc(NCC2CCCO2)c2nnn(Cc3c(F)cccc3Cl)c2n1 (stereo not drawn)	none
COc1ccc(CC(=O)Nc2cccc(-c3ccc4nnc(C)n4n3)c2)cc1OC	none
CCC(=O)NC(c1cccs1)c1cc(Cl)c2ccccc2c1O (stereo not drawn)	none (no result: SKKanGAS inh)
Cc1c(Cl)cccc1NC(=O)c1cccc(OC(F)F)c1	tim10-1 inh 47 | tim10-1 confirm 48
COc1ccc(-n2ccnc2CN2CCCC(CO)(Cc3cccc(OC)c3)C2)cc1 (stereo not drawn)	tim10-1 inh 41 | tim10-1 confirm inactive
O=C(COC(=O)c1cc(Cl)ccc1[N+](=O)[O-])Nc1cccc2ccccc12	tim10-1 inh 46.6 | tim10-1 confirm 33.5
CCCN(CCC)S(=O)(=O)c1ccc(C(=O)Nc2nnc(-c3cc(OC)cc(OC)c3)o2)cc1	tim10-1 inh 41, SKKanGAS inh 102 | tim10-1 confirm inactive
Cc1nc(Nc2ccc(Cl)cc2Cl)sc1C(=O)Nc1ccccc1	tim10-1 inh 47.5 | tim10-1 confirm 31.1
Cc1ccc(NC(=O)c2cc(N3C(=O)CCC3=O)ccc2N2CCOCC2)cc1	none
CNC(=O)c1c(NC(=O)c2cc(-c3cc(C)c(C)cc3O)n[nH]2)sc2c1CCCC2	none (no result: PfHsp90 set2)
CC(C)(C)c1ccc(/C=C/C(=O)c2ccc(NC3=NCCCS3)cc2)cc1	tim10-1 inh 43 (no result: SKKanGAS inh) | tim10-1 confirm 35
Cc1nc(N2CCN(C)CC2)c2c(C)c(C(=O)Nc3ccc(C)c(F)c3)sc2n1	none
CC1CCCC(C)N1C(=O)COC(=O)c1cc(F)c(F)cc1Cl (stereo not drawn)	none (no result: SKKanGAS inh)
CCN(CC(=O)Nc1ccc2c(c1)OCCO2)C(=O)c1ccc([N+](=O)[O-])s1	none (no result: SKKanGAS inh)
CC(C)(C)NC(=O)C(c1cccs1)N(Cc1ccc(F)cc1)C(=O)c1csnn1 (stereo not drawn)	tim10-1 inh 43.4 | tim10-1 confirm inactive
CCCOc1ccccc1OCC(=O)Nc1ccc(S(=O)(=O)N2CCCCC2)cc1	tim10-1 inh 41 | tim10-1 confirm 32
Cc1ccc(-c2csc3ncnc(Nc4ccc(N5CCOCC5)cc4)c23)cc1	tim10-1 inh 40.0 | tim10-1 confirm 36.4
CC1=NNC(=O)/C1=C\c1cn(-c2ccccc2)nc1-c1ccc(F)cc1	none (no result: tim10-1 inh, tim23-1 inh, PfHsp90 set2, NALP3 yeast inh, TIM10 inh)
Fc1ccccc1-c1nc(-c2ccc(Cl)cc2)no1	none
CC(C)=CCC1=C(OCC(=O)O)C(=O)c2ccccc2C1=O	tim10-1 inh 52 | tim10-1 confirm 44
CN(C(=O)CSc1nnc(-c2ccc(Cl)cc2)n1CC1CCCO1)C1CCS(=O)(=O)C1 (stereo not drawn)	none
NCC(=O)Nc1ccc(Cl)cc1C(=O)c1ccc[nH]1	none
CCOc1ccc(NC(=O)C2CCN(S(=O)(=O)c3ccc4c(c3)NC(=O)C(C)S4)CC2)cc1 (stereo not drawn)	none
O=C(Nn1c(COc2ccccc2)nc2ccccc2c1=O)C(Cl)(Cl)Cl	tim10-1 inh 40 | tim10-1 confirm 32
O=S1(=O)CCN2N=C(C34CC5CC(CC(C5)C3)C4)SC2=N1	none
CCN(CC)C(=O)c1ccc(COc2ccccc2Cl)cc1	tim10-1 inh 42 | tim10-1 confirm inactive
O=C(CCCN1C(=O)c2ccccc2C1=O)Nc1ccc(S(=O)(=O)N2CCCCC2)cc1	tim10-1 inh 41 | tim10-1 confirm 32
Cc1ccc(-n2ncc3c2CC(C)(C)CC3NC(=O)c2ccccn2)cc1 (stereo not drawn)	tim10-1 inh 53 | tim10-1 confirm inactive
Cc1ccc(-c2nc3s/c(=C\c4ccco4)c(=O)n3n2)cc1	none
Cc1ccc(-c2nc3ccccn3c2NCc2ccc3c(c2)OCO3)cc1	tim10-1 inh 47.0 | tim10-1 confirm inactive
CCN(CC(=O)NCc1cccs1)C(=O)c1ccc(-c2ccc(F)cc2)o1	none (no result: SKKanGAS inh)
COc1ccc(CN(C)c2ccc(S(=O)(=O)N3CCN(C)CC3)cc2[N+](=O)[O-])cc1OC	none (no result: SKKanGAS inh, PfHsp90 set2)
COc1cc(/C=C(/C#N)C(=O)Nc2ccccc2)c(Br)cc1OCc1ccc(C(=O)O)cc1	tim10-1 inh 43 | tim10-1 confirm 40
COc1cccc(C(=O)NN/C(C)=C/C(=O)C(F)(F)C(F)(F)C(F)(F)F)c1	none
CC(C)N(C(=O)CSc1nc2ccccc2n1-c1ccccc1)C(C)C	tim10-1 inh 45 | tim10-1 confirm inactive
COc1ccc(/C=N/NC(=O)c2cc3cc(OC)c(OC)cc3[nH]2)cc1	none
Cc1ccc(Sc2ncnc3onc(C)c23)cc1	tim10-1 inh 41.2 (no result: PfHsp90 set2) | tim10-1 confirm inactive
O=C(CNC(=O)c1ccc2c(c1)OCCO2)N/N=C/c1cccc(Br)c1	none
O=C(CO/N=C/c1cccc([N+](=O)[O-])c1)Nc1ccc2ccccc2c1	tim10-1 inh 45 | tim10-1 confirm inactive
CSCCC(NC(=O)c1ccccc1Br)C(=O)NNC(=O)c1ccncc1 (stereo not drawn)	none (no result: SKKanGAS inh)
Cc1cc(C)c(S(=O)(=O)N2CCN(C(=O)C3COc4ccccc4O3)CC2)c(C)c1 (stereo not drawn)	tim10-1 inh 40 (no result: SKKanGAS inh) | tim10-1 confirm inactive
CC(C)c1ccc(/C=N/n2c(COc3ccccc3)n[nH]c2=S)cc1	tim10-1 inh 42.6 | tim10-1 confirm inactive
CN(C)CCCNC(=O)C1(O)c2cc(Br)ccc2NC(=O)N1c1c(F)cccc1F (stereo not drawn)	none
COc1cc2[nH]c(C(=O)N3CCc4ccccc43)cc2c(OC)c1OC	none
CN(Cc1c(F)cccc1Cl)C(=O)c1ccc2ccccc2n1	none
CC1Cc2cc(S(=O)(=O)N3CCCC(C(=O)N4CCCCC4)C3)ccc2N1C(=O)C1CC1 (stereo not drawn)	tim10-1 inh 43 | tim10-1 confirm inactive
O=C(Nc1ccc(Cl)cn1)C1CC1	none
O=C(COc1cc2oc(=O)cc(-c3ccccc3)c2cc1Cl)NCc1ccccn1	tim10-1 inh 41.9 | tim10-1 confirm inactive
CCOC(=O)C1CCCN(C2=NC(=O)/C(=C/c3ccc(OC)cc3)S2)C1 (stereo not drawn)	tim10-1 inh 47 | tim10-1 confirm 31
CN1CCN(c2cc(N3CCc4ccccc4C3)c(F)cc2[N+](=O)[O-])CC1	tim10-1 inh 48 | tim10-1 confirm 39

Assay outcomes as filed in PubChem BioAssay.
